Here are results for 29 molecules from PubChem BioAssay (EPA / NIEHS).

Activity calls are given as the source filed them. How the source made its calls: active means hit-call score of the fitted dose curve at least 0.9, where 1 is the maximum; inactive means score below 0.9.

Read-out in one test: serum amyloid A (SAA), SAA1 (gene 6288)
Description: BSK_CASM3C_SAA: BioMAP Diversity Plus: CASM3C Assay for serum amyloid A (SAA) Biomarker Activity (AID 2283049).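 Further: SAA protein level quantified by ELISA.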 As to conditions: primary human coronary artery smooth muscle cells; actives raise or lower the signal.
Consider `O=C(O)c1cc(N=Nc2ccc(S(=O)(=O)Nc3ccccn3)cc2)ccc1O`, for which the outcome was inactive.
The same measure, in the same setting: in the case of `CCCCCCCCO` it was “inactive”; in that of `CN(C)c1ccc(Cc2ccc(N(C)C)cc2)cc1`, “inactive”; in that of `C[C@](N)(Cc1ccc(O)c(O)c1)C(=O)O`, “inactive”.
With `CCOCCOCCOCCO`, the result was inactive.
The same measure, in the same setting: in the case of `CC[C@H]1CC[C@H](NCc2cc3c(cc2OC)[C@H]2C[C@H]2C(=O)N3C)[C@H](c2ccccc2)N1` it was “inactive”; in that of `Nc1ccc(Nc2ccccc2)cc1`, “inactive”; in that of `On1ccccc1=S`, “inactive”.
For `CCOC(=O)CC(CC(=O)OCC)(OC(C)=O)C(=O)OCC`, the outcome was inactive.
On to `O=C(O)c1cccc(Oc2ccccc2)c1`, for which the outcome was inactive.
Take `Cn1cnc([N+](=O)[O-])c1Sc1ncnc2nc[nH]c12`: the result was inactive.

Read-out in a further test: not listed separately
In words: BSK_CASM3C_SRB: Viability Assessment in the BioMAP Diversity Plus: CASM3C Assay (AID 2283050).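 Further: total protein by SRB staining as cytotoxicity measure in parallel cultures; cells exposed to compound for 24 h.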 As to conditions: primary human coronary artery smooth muscle cells.
For `Clc1nc(Cl)c(Cl)c(Cl)c1Cl`, the result was inactive.
On to `CC[C@H]1OC(=O)[C@H](C)[C@@H](O[C@H]2C[C@@](C)(OC)[C@@H](O)[C@H](C)O2)[C@H](C)[C@@H](O[C@@H]2O[C@H](C)C[C@H](N(C)C)[C@H]2O)[C@](C)(O)C[C@@H](C)C(=O)[C@H](C)[C@@H](O)[C@]1(C)O`, for which the result was inactive.
Turning to `CCOc1cccc(-n2cc(C(=O)N3CCN(c4cc(C(=O)O)c5ccccc5c4)CC3)nc2-c2ccc(C)cc2)c1`, the result was inactive.
Consider `CC(C)CCCCCCOC(=O)c1ccc(C(=O)OCCCCCCC(C)C)c(C(=O)OCCCCCCC(C)C)c1`, for which the result was inactive.
On to `Cc1[nH]cnc1C[C@H]1CCc2c(C)c3ccccc3n2C1=O`, for which the result was inactive.
As to `Oc1ccc2c(c1)-c1ccccc1C2`, the outcome was inactive.
Regarding `CCCN(C1CCN(C(=O)C2CCNCC2)CC1)[C@@H]1CCc2ccc(OC)cc2C1`, the outcome was inactive.
`COC(=O)c1ccccc1O`: the result was inactive.
On to `COCCOCCOCCOC`, for which the outcome was inactive.
For `O=c1[nH]c2ccc(S(=O)CCN3CCC(Cc4ccc(F)cc4)CC3)cc2o1` (centres undefined), the outcome was inactive.
For `O=C(O)CC(O)C(=O)O` (centres undefined), the outcome was inactive.
In the case of `CC(C)CC(C)(O)C#CC(C)(O)CC(C)C` (centres undefined), the outcome was inactive.
Same read-out and setting: in the case of `CC/C(=C\C(=N/O)C(N)=O)C(C)[N+](=O)[O-]` (centres undefined) it was “inactive”; in that of `COCCOc1cc2cc(C(=O)NC3CCN(C(C)C)CC3)n(CC(=O)Nc3ccc(Cl)cn3)c2cn1`, “inactive”; in that of `COC(=O)CC(=O)OC`, “inactive”.
With `C1N2CN3CN1CN(C2)C3`, the outcome was inactive.
Turning to `CNCc1ccc(NC(=O)c2c[nH]c3c2C(=O)CCC3)cc1`, the result was inactive.
With `CC(=O)OC[C@H]1O[C@@](COC(C)=O)(O[C@H]2O[C@H](COC(C)=O)[C@@H](OC(C)=O)[C@H](OC(C)=O)[C@H]2OC(C)=O)[C@@H](OC(C)=O)[C@@H]1OC(C)=O`, the outcome was inactive.
On to `O=C(O)c1cc(N=Nc2ccc(S(=O)(=O)Nc3ccccn3)cc2)ccc1O`, for which the outcome was inactive.
Take `CCCCCCCCO`: the outcome was inactive.
`CN(C)c1ccc(Cc2ccc(N(C)C)cc2)cc1`: the result was inactive.
Consider `C[C@](N)(Cc1ccc(O)c(O)c1)C(=O)O`, for which the result was inactive.
As to `CCOCCOCCOCCO`, the outcome was inactive.
With `CC[C@H]1CC[C@H](NCc2cc3c(cc2OC)[C@H]2C[C@H]2C(=O)N3C)[C@H](c2ccccc2)N1`, the result was inactive.
As for `Nc1ccc(Nc2ccccc2)cc1`, the outcome was inactive.
What is called AC50 is the concentration giving half of the maximal activity seen. With `On1ccccc1=S`, the AC50 is 26.8 µM (active).
With `CCOC(=O)CC(CC(=O)OCC)(OC(C)=O)C(=O)OCC`, the outcome was inactive.
On the same count and under the same terms, in the case of `O=C(O)c1cccc(Oc2ccccc2)c1` it was “inactive”; in that of `Cn1cnc([N+](=O)[O-])c1Sc1ncnc2nc[nH]c12`, “inactive”.

Read-out in the next test: Thrombomodulin, THBD (gene 7056)
Description: BSK_CASM3C_Thrombomodulin: BioMAP Diversity Plus: CASM3C Assay for Thrombomodulin Biomarker Activity (AID 2283051).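 Further: thrombomodulin protein level measured by ELISA 24 h after dosing.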 As to conditions: primary human coronary artery smooth muscle cells; actives raise or lower the signal.
Consider `Clc1nc(Cl)c(Cl)c(Cl)c1Cl`, for which the outcome was inactive.
Consider `CC[C@H]1OC(=O)[C@H](C)[C@@H](O[C@H]2C[C@@](C)(OC)[C@@H](O)[C@H](C)O2)[C@H](C)[C@@H](O[C@@H]2O[C@H](C)C[C@H](N(C)C)[C@H]2O)[C@](C)(O)C[C@@H](C)C(=O)[C@H](C)[C@@H](O)[C@]1(C)O`, for which the outcome was inactive.
Same read-out and setting: in the case of `CCOc1cccc(-n2cc(C(=O)N3CCN(c4cc(C(=O)O)c5ccccc5c4)CC3)nc2-c2ccc(C)cc2)c1` it was “inactive”.
Regarding `CC(C)CCCCCCOC(=O)c1ccc(C(=O)OCCCCCCC(C)C)c(C(=O)OCCCCCCC(C)C)c1`, the outcome was inactive.
On to `Cc1[nH]cnc1C[C@H]1CCc2c(C)c3ccccc3n2C1=O`, for which the result was inactive.
For the molecule `Oc1ccc2c(c1)-c1ccccc1C2`, the result was inactive.
With `CCCN(C1CCN(C(=O)C2CCNCC2)CC1)[C@@H]1CCc2ccc(OC)cc2C1`, the result was inactive.
Still for that read-out and setting: in the case of `COC(=O)c1ccccc1O` it was “inactive”.
The same measure, in the same setting: in the case of `COCCOCCOCCOC` it was “inactive”; in that of `O=c1[nH]c2ccc(S(=O)CCN3CCC(Cc4ccc(F)cc4)CC3)cc2o1` (centres undefined), “inactive”; in that of `O=C(O)CC(O)C(=O)O` (centres undefined), “inactive”.
Take `CC(C)CC(C)(O)C#CC(C)(O)CC(C)C` (centres undefined): the result was inactive.
For the molecule `CC/C(=C\C(=N/O)C(N)=O)C(C)[N+](=O)[O-]` (centres undefined), the result was inactive.
`COCCOc1cc2cc(C(=O)NC3CCN(C(C)C)CC3)n(CC(=O)Nc3ccc(Cl)cn3)c2cn1`: the result was inactive.
As to `COC(=O)CC(=O)OC`, the result was inactive.
For the molecule `C1N2CN3CN1CN(C2)C3`, the outcome was inactive.
`CNCc1ccc(NC(=O)c2c[nH]c3c2C(=O)CCC3)cc1`: the result was inactive.
Regarding `CC(=O)OC[C@H]1O[C@@](COC(C)=O)(O[C@H]2O[C@H](COC(C)=O)[C@@H](OC(C)=O)[C@H](OC(C)=O)[C@H]2OC(C)=O)[C@@H](OC(C)=O)[C@@H]1OC(C)=O`, the outcome was inactive.
For the molecule `O=C(O)c1cc(N=Nc2ccc(S(=O)(=O)Nc3ccccn3)cc2)ccc1O`, the result was inactive.
On to `CCCCCCCCO`, for which the result was inactive.
`CN(C)c1ccc(Cc2ccc(N(C)C)cc2)cc1`: the AC50 is 20 µM (active).
Turning to `C[C@](N)(Cc1ccc(O)c(O)c1)C(=O)O`, the result was inactive.
In the case of `CCOCCOCCOCCO`, the result was inactive.
Take `CC[C@H]1CC[C@H](NCc2cc3c(cc2OC)[C@H]2C[C@H]2C(=O)N3C)[C@H](c2ccccc2)N1`: the outcome was inactive.
As to `Nc1ccc(Nc2ccccc2)cc1`, the AC50 was 3.23 µM (active).
In the case of `On1ccccc1=S`, the AC50 is 0.878 µM (active).
As for `CCOC(=O)CC(CC(=O)OCC)(OC(C)=O)C(=O)OCC`, the result was inactive.
On to `O=C(O)c1cccc(Oc2ccccc2)c1`, for which the outcome was inactive.
Consider `Cn1cnc([N+](=O)[O-])c1Sc1ncnc2nc[nH]c12`, for which the result was inactive.
